Bioassay records from PubChem BioAssay.
Compounds with a hit are over-represented: about 8.3% of the library has one in this group of screens.
FMDV inh: blocks foot and mouth disease virus; FMDV antiviral cell-based qHTS; Potency, µM (highest dose often 57.9 µM), most hits filed as inhibitors; 410,000 tested, 1.2% active; AID 1159524; calls by dose curve; tested in HEK293T cells; further: read-out not given here; nearly all actives have a fitted effect of over 45% in size
MARV entry inh: blocks Marburg virus binding to or entry into cells; Marburg virus pseudotyped entry inhibition, cell reporter; Potency, µM (highest dose often 37.8 µM), actives largely listed as inhibitors; 300,000 tested, 1.8% active; AID 540276; calls by dose curve; tested in HEK293 cells
Giardia FBPA inh: inhibitors of Giardia lamblia fructose-1,6-bisphosphate aldolase; A8B2U2; purified Giardia FBPA; Potency, µM (titrated, usually from 59.6 µM), actives largely listed as inhibitors; 290,000 tested, 0.71% active; further: nearly all actives have a fitted effect of over 55% in size
Target sequence (A8B2U2 whole entry, looked up): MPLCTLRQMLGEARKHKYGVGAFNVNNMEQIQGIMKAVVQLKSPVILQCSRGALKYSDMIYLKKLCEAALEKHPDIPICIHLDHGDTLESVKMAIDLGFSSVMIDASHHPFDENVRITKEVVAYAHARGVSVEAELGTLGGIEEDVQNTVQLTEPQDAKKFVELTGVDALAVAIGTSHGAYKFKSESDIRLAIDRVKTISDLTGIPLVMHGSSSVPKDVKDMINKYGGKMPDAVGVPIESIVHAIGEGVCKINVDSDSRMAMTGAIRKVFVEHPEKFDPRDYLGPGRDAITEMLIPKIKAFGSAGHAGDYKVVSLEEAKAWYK
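40 nM FBPA preincubated 10 min at RT with compound (up to 57.5 uM final), then substrate plus GAPDH/TPI/NAD/arsenate coupling and diaphorase/resazurin added. Fluorescence read after 20 min at RT, 525/598 nm.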
HCMV inh: human cytomegalovirus inhibition | activity change, negative = inhibition, % at 57.5 µM | 410,000 tested, 4.5% active | HFF cells, HCMV-luciferase reporter, 72 h; active compounds read low | AID 1259415; in the data active means activity change below about -60%; inconclusive means no clear call, values can overlap the other calls; inactive means above about -39%
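HFF cells seeded 16 h at 37C, treated with compounds, infected with luciferase-reporter HCMV at MOI 1 PFU/cell; luciferase read at 72 h post infection, normalized to buffer-only and Salinomycin controls.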
LASV entry inh: blocks Lassa virus binding to or entry into cells; Lassa virus pseudotype entry inhibition, cell reporter; Potency, µM (doses to about 37.9 µM), most hits filed as inhibitors; 300,000 tested, 1.2% active; calls by dose curve; tested in HEK293 cells; further: nearly all actives have a fitted effect of over 50% in size
HCV inhibitor: HCV inhibition; Huh7.5.1 HCVcc-Cre infection, luciferase reporter, 44 h; Potency, µM (series often up to 41.8 µM), most hits filed as inhibitors; 340,000 tested, 3.4% active; AID 651820
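Cells (1,000/well) were plated 4 h before compound, then infected with HCVcc-Cre virus (~0.5 moi). After 44 h further culture, infection was read as luciferase luminescence following a 15 min substrate incubation at room temperature.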
A number is an active result; – = inactive; ? = inconclusive; · = no result given; [ ] = remark or other dose. Unless noted, the call rests on the fitted dose curve; in most records, active means well fitted curve in the direction sought with a large enough effect; inconclusive means small, poorly fitted or top-dose-only effect, or another doubt; inactive means no such curve, though single readings can be large; an effect the other way counts as inactive or inconclusive.

SMILES	FMDV inh	MARV entry inh	Giardia FBPA inh	HCMV inh	LASV entry inh	HCV inhibitor
O=C(CCc1ccccc1)c1ccc2c(c1)OCCCO2	–	–	–	–	?	–
c1ccc2c(c1)CC(N1CCCCC1)c1ccccc1N2 (centres undefined)	–	–	–	–	–	–
Nc1nc2c(ncn2[C@H]2C[C@H](O)[C@@H](CO)O2)c(=O)[nH]1	–	·	·	?	·	–
CCCNC(=S)Nc1ccccc1	–	·	–	-64.9	·	–
S=C(NCCCc1ccccc1)Nc1ccc(Cl)cc1	–	–	–	-97.6	–	?
Cc1cc2oc(=O)cc(C)c2cc1NC(=O)CCl	?	?	–	-100	?	?
N#Cc1ccc(S(=O)(=O)NC2CCN(Cc3ccccc3)CC2)cc1	–	–	–	–	–	–
CC12C=C(C=CCCc3ccco3)C(C)(C1)[C@H](CCc1ccco1)CC2=O (some centres undefined)	·	–	·	·	·	·
Cc1ccc(C)c(CSc2nc3ccncc3n2CC(=O)Nc2ccc(N(C)C)cc2)c1	–	–	·	–	–	·
Cc1c(C(=O)OC2CCCCCC2)[nH]c2c1C(=O)CC(c1ccccc1)C2 (centres undefined)	–	–	·	–	–	·
COC(=O)c1ccc(NC(=S)NCCc2ccccc2C)cc1	–	–	–	–	–	–
CC#CCN1c2ccccc2[C@]23CCC(=O)N(Cc4ccco4)C2=NC(C(=O)OC)=C(C(=O)OC)[C@H]13	·	–	·	·	·	·
Cc1ccc(NC(=S)NCCc2ccccc2)nc1	–	–	–	-115.0	–	?
COC(=O)c1[nH]c2c(c1C)C(=O)CC(c1cc(OC)c(OC)c(OC)c1)C2 (centres undefined)	?	·	–	-74	·	10µM
CSc1ccccc1C(=O)NCCc1ccc(S(=O)(=O)N2CCCCC2)cc1	–	–	–	-102.2	–	–
Cc1ccc(OCCCn2c(CO)nc3ccccc32)cc1	–	–	–	–	–	–
COc1ccc(/C=C/C(=O)c2ccc(OC)cc2OC)cc1	–	·	–	–	·	?
Cc1ccccc1-n1c(SCc2ccccn2)nc2n[nH]c(C)c2c1=N	–	?	–	–	?	11µM
CN1CCCN(C(c2ccccc2)c2ccc(Cl)cc2)CC1 (centres undefined)	–	?	–	?	13µM	1.3µM
CC(C)Cc1nn2cc(-c3cccc(Br)c3)nc2s1	–	?	·	–	?	·
COc1ccc(CCNC(=O)c2ccc3c(c2)N(Cc2ccc(Cl)cc2)C(=O)c2ccccc2S3)cc1OC	–	·	·	?	–	·
CCN(CC)S(=O)(=O)c1ccc2c(c1)nc(CN(C)C(=O)Nc1ccc(C)c(Cl)c1)n2C	–	·	·	–	–	·
COc1ccccc1-c1nc(C#N)c(N2CCc3ccccc3C2)o1	–	?	–	–	–	11.2µM
Cc1ccnc(NC(=O)CCC(=O)c2cccs2)c1	14µM	?	·	–	?	–
C/C(=C1/SC(N2CCCC2)=NC1=O)c1ccc(Br)cc1	–	4.5µM	–	–	4.5µM	?
SMILES	FMDV inh	MARV entry inh	Giardia FBPA inh	HCMV inh	LASV entry inh	HCV inhibitor
COc1cc(NC(=O)N2CCc3nc(NCc4cccc(Oc5ccccc5)c4)ncc3C2)cc(OC)c1OC	?	·	·	-92	·	·
CCOC(=O)N1CCN(S(=O)(=O)c2ccc(C)cc2)C1c1ccccc1 (centres undefined)	?	–	–	–	–	–
CC(C)C[C@@H](CC(=O)N[C@@H](CCCN)CC(=O)N[C@@H]1CCCC[C@H]1C(=O)N[C@H](CC(=O)N[C@@H](CCC(=O)O)CC(=O)O)Cc1ccccc1)NC(=O)[C@@H]1CCCC[C@H]1N	·	·	–	·	·	·
CC1CCc2[nH]c3ccc(C(=O)NCCCOC(C)C)cc3c2C1 (centres undefined)	–	·	?	–	·	10µM
CCCNC(=O)c1ccc(Cn2cc(-c3ccc(C)cc3)ncc2=O)cc1	·	·	·	–	·	·
O=C(O)c1cccc(Br)c1	–	·	·	–	·	0.79µM
CCOc1ccc(-n2c(=O)c3c(C)c(C)sc3n(CC(=O)N3CCC(C)CC3)c2=O)cc1	–	–	·	–	–	·
O=C(Nc1ccc(Cl)cc1)Nc1nnc(CSCc2ccc(Cl)cc2)s1	?	·	–	-67	·	5µM
CCCOc1ccc(CSCCNC(=S)Nc2ccccc2)cc1	–	?	–	–	?	?
Fc1ccccc1NC(=S)NCCc1ccccc1	–	?	–	–	–	–
CCOCCOC(=O)c1[nH]c2c(c1C)C(=O)CC(c1cc(OC)c(OC)c(OC)c1)C2 (centres undefined)	28µM	?	–	-62	–	5µM
COc1ccc(Cl)cc1NC(=O)CSc1nc(N2CCOCC2)nc(N2CCOCC2)n1	–	?	·	–	?	?
COc1ccc(Cl)cc1NC(=O)CSc1nc(Nc2ccccc2)nc(N2CCOCC2)n1	?	·	–	–	·	11µM
CCn1nc(C)c(CNC(=O)c2cc(COc3ccc(C)nc3)on2)c1C	?	?	–	–	?	11µM
O=C(CN1CCN(c2ccccc2F)CC1)c1c[nH]c2ccc(F)cc12	–	11.6µM	–	–	?	?
CC1(C)CC(=O)c2c(O)cc(OCC(=O)Nc3ccc(S(N)(=O)=O)cc3)cc2O1	?	·	–	–	·	?
COC(=O)C1=C(c2ccc3ccccc3c2)C[C@@H]2CC[C@H]1N2C(=O)NC(C)C	–	·	·	-63.5	·	–
COc1ccc2sc(-c3ccc(S(C)(=O)=O)cc3)c(-c3ccc4c(c3)OCCO4)c2c1	–	·	·	–	·	?
COc1ccccc1NS(=O)(=O)c1cc(NC(=O)C(C)(C)C)ccc1N1CCOCC1	–	–	·	–	–	?
COc1ccc(-n2c(/C=C3\C(=O)Nc4ccccc43)nc3ccccc3c2=O)cc1	?	?	–	-64	?	–
OCCNC(=S)NCCc1ccccc1	–	–	–	?	–	–
COc1ccc(-c2cc3c(nn2)-c2ccccc2C3=O)cc1	10µM	?	–	–	?	–
CCOc1ccc(CSCCNC(=S)Nc2ccc(OC)cc2)cc1	–	·	–	-81.3	·	10µM
COc1ccc(C2(C(=O)c3ccccc3)C(=O)c3ccccc3C2=O)cc1	–	·	–	·	·	3.5µM
CCCCN(CCCC)c1nc2ccccc2nc1C(C#N)C(=O)NCCCOC (centres undefined)	–	–	–	–	–	–
SMILES	FMDV inh	MARV entry inh	Giardia FBPA inh	HCMV inh	LASV entry inh	HCV inhibitor
CCOC(=O)c1c(-c2ccccc2)oc2ccc(O)c(CN3CCN(C)CC3)c12	–	?	–	-66	?	13µM
CCCc1cc(=O)[nH]c(SCc2nc(-c3ccc(C)cc3)no2)n1	–	·	·	–	–	·
CSCCC(NC(=O)c1ccccc1)C(=O)O (centres undefined)	–	–	–	–	–	–
COc1cccc2c(=O)c3cccc(N)c3[nH]c12	–	?	1.8µM	–	–	–
COc1ccc(Cl)cc1NC(=O)CN(C1CCCCC1)S(C)(=O)=O	?	–	–	–	–	4.5µM
CCc1nnc(NC(=O)Nc2ccc(Cl)cc2)s1	–	·	–	–	·	–
COc1ccc(CNC(=O)CN(C)Cc2ccc(SC)cc2)cc1	–	–	–	–	?	–
CCn1c(=NC(=O)c2ccc(S(=O)(=O)N3CCCCC3)cc2)sc2cccc(OC)c21	–	–	·	–	–	·
O=C(Cc1cccc([N+](=O)[O-])c1)Nc1ccccc1	–	·	·	–	·	·
CCc1ccc(NC(=O)CSc2nc3n[nH]c(C)c3c(=N)n2-c2ccccc2C)cc1	–	·	·	?	?	·
